Results published in PubChem BioAssay (NCI).
This is part of a sample that, as a whole, favours compounds with a hit. Of some 79,000 tested, about 15% had one in any assay. Values without a mark were called inactive. The source made the active and inactive calls. No stated cut-off is given here; in the data, active means growth inhibition above about 70%; inactive means the rest.

Experiments:
[1] = NCI Yeast Anticancer Drug Screen. Data for the mec2-1 strain (AID 157); conditions: S. cerevisiae mec2-1 strain, at 100.0 µM, active compounds read high
How it was run: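 Mutant yeast (mec2-1) grown with compound; growth inhibition relative to vehicle control reported.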

[2] = NCI Yeast Anticancer Drug Screen. Data for the rad14 strain (AID 159);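 further: 0% = growth of vehicle-treated control cultures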; conditions: S. cerevisiae rad14 strain growth inhibition, active compounds read high
How it was run: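 Screen for anticancer potential: a yeast strain altered in DNA damage repair is grown with compound, and reduced growth is quantified against vehicle controls.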

[3] = NCI Yeast Anticancer Drug Screen. Data for the sgs1 mgt1 strain (AID 161);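 further: 0% = growth of cultures given vehicle only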; conditions: S. cerevisiae sgs1 mgt1 strain, active compounds read high
How it was run: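 This yeast growth screen uses a strain with defined DNA-repair lesions; compound-treated growth is compared with vehicle-treated growth.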

[4] = NCI Yeast Anticancer Drug Screen. Data for the CLN2oe strain (AID 163);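 further: 0% = growth of vehicle-only control cultures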; conditions: S. cerevisiae CLN2oe strain, active compounds read high
How it was run: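 Compounds are applied to yeast harbouring a defined cell-cycle control change; reduced growth compared with vehicle-treated controls gives the value.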

[5] = NCI Yeast Anticancer Drug Screen. Data for the cln2 rad14 strain (AID 165);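 further: 0% = growth equal to vehicle treated cultures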; conditions: S. cerevisiae cln2 rad14 strain, active compounds read high
How it was run: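 Readout is yeast growth inhibition versus vehicle-treated controls, using a strain with cln2 and rad14 alterations exposed to compound.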

[6] = NCI Yeast Anticancer Drug Screen. Data for the bub3 strain (AID 167); conditions: S. cerevisiae bub3 mutant strain, active compounds read high
How it was run: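 Screening used yeast with an engineered genetic alteration affecting cell cycle control. Compound-exposed cultures were compared with vehicle cultures, and reduced growth was taken as inhibition.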

[7] = NCI Yeast Anticancer Drug Screen. Data for the wt2 strain (AID 169);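 further: 0% = growth of vehicle-treated yeast cultures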; conditions: S. cerevisiae wt2 strain growth inhibition, active compounds read high
How it was run: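 Against vehicle-treated controls, the growth of yeast exposed to each compound was compared, and the inhibition was recorded.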

[8] = NCI Yeast Anticancer Drug Screen. Data for the mlh1 strain (AID 171);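 further: 0% = growth of vehicle-treated control cultures of the same strain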; conditions: S. cerevisiae mlh1 strain growth inhibition, active compounds read high
How it was run: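 Measured: yeast growth. Reference: vehicle-treated controls. Organism: strain with a defined alteration affecting DNA damage repair or cell cycle control, treated with compound.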

[9] = NCI Yeast Anticancer Drug Screen. Data for the sgs1 strain (AID 173);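 further: 0% = growth of vehicle-only control cultures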; conditions: S. cerevisiae sgs1 mutant, active compounds read high
How it was run: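 Each compound was added to cultures of the altered yeast strain. Growth was recorded, and inhibition was derived by comparison with vehicle controls.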

[10] = NCI Yeast Anticancer Drug Screen. Data for the mlh1 rad18 strain (AID 175); conditions: S. cerevisiae mlh1 rad18 strain growth inhibition, active compounds read high
How it was run: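 Genetically defined yeast (DNA repair-deficient) exposed to compounds; growth inhibition determined relative to vehicle.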

[11] = NCI Yeast Anticancer Drug Screen. Data for the rad18 strain (AID 177); conditions: S. cerevisiae rad18 mutant growth inhibition, active compounds read high
How it was run: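 Vehicle-treated cultures served as the baseline for scoring compound-induced growth inhibition in DNA-repair-mutant yeast.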

[12] = NCI Yeast Anticancer Drug Screen. Data for the rad52 strain (AID 147);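 further: 0% = growth of vehicle-treated control cultures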; conditions: S. cerevisiae rad52 mutant growth inhibition, active compounds read high
How it was run: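 The repair-mutant yeast strain was incubated with compounds, then growth was read and inhibition derived relative to vehicle.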

[13] = NCI Yeast Anticancer Drug Screen. Data for the wt1 strain (AID 149);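 further: 0% = growth of vehicle-treated wt1 cultures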; conditions: S. cerevisiae wt1 strain (SPY 50644) growth inhibition, active compounds read high
How it was run: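 Using yeast strain wt1, compound-induced growth inhibition was determined against vehicle-treated cultures.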

[14] = NCI Yeast Anticancer Drug Screen. Data for the rad50EPP+ strain (AID 151);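 further: 0% = growth of vehicle-treated control cultures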; conditions: S. cerevisiae rad50 mutant strain, active compounds read high
How it was run: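 Vehicle-normalised growth inhibition; rad50EPP+ yeast strain, altered in DNA damage repair, compound-treated.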

[15] = NCI Yeast Anticancer Drug Screen. Data for the mgt1 strain (AID 153); conditions: S. cerevisiae mgt1 mutant growth inhibition, active compounds read high
How it was run: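 Vehicle-normalized growth inhibition is determined in mgt1 yeast, a strain selected for a defined alteration in DNA repair or cell cycle control.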

[16] = NCI Yeast Anticancer Drug Screen. Data for the rad50 strain (AID 155);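 further: 0% = growth of vehicle-only cultures of the same strain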; conditions: S. cerevisiae rad50 strain growth inhibition, active compounds read high
How it was run: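 Relative growth inhibition (compound vs vehicle) was measured in yeast with a defined repair-gene alteration.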

[17] = at 5.0 µM (retest, dose inferred, filed as 0.5)
[18] = at 50.0 µM (retest, dose inferred, filed as 5.0)

COC(=O)C1CCCCC1C(=O)Nc1ccccc1 (stereo not drawn)
growth inhibition [1]: -1% | growth inhibition ([2]; at 1.2 µM): -2% | growth inhibition ([2]; at 3.7 µM): -3% | growth inhibition ([2]; at 11.0 µM): -2% | growth inhibition ([2]; at 33.0 µM): -1% | growth inhibition ([2]; at 100.0 µM): -3% | growth inhibition [3, 17]: 0% | growth inhibition [3, 18]: -26% | growth inhibition ([3]; at 50.0 µM): 15.4% | growth inhibition ([4]; at 1.2 µM): -3% | growth inhibition ([4]; at 3.7 µM): -1% | growth inhibition ([4]; at 11.0 µM): -4% | growth inhibition ([4]; at 33.0 µM): -3% | growth inhibition ([4]; at 100.0 µM): -1% | growth inhibition [5, 17]: -2% | growth inhibition [5, 18]: 6% | growth inhibition ([5]; at 50.0 µM): 62.5% | growth inhibition ([6]; at 1.2 µM): -10% | growth inhibition ([6]; at 3.7 µM): -10% | growth inhibition [6, 17]: -7% | growth inhibition ([6]; at 11.0 µM): -12% | growth inhibition ([6]; at 33.0 µM): -12% | growth inhibition [6, 18]: -9% | growth inhibition ([6]; at 50.0 µM): 74.2% (active) | growth inhibition ([6]; at 100.0 µM): -11% | growth inhibition ([7]; at 1.2 µM): -2% | growth inhibition ([7]; at 3.7 µM): -1% | growth inhibition ([7]; at 11.0 µM): -2% | growth inhibition ([7]; at 33.0 µM): -4% | growth inhibition ([7]; at 100.0 µM): -1% | growth inhibition ([8]; at 1.2 µM): 0% | growth inhibition ([8]; at 3.7 µM): 0% | growth inhibition ([8]; at 11.0 µM): 2% | growth inhibition ([8]; at 33.0 µM): 2% | growth inhibition ([8]; at 100.0 µM): 2% | growth inhibition ([9]; at 1.2 µM): -2% | growth inhibition ([9]; at 3.7 µM): -2% | growth inhibition ([9]; at 11.0 µM): 0% | growth inhibition ([9]; at 33.0 µM): 0% | growth inhibition ([9]; at 100.0 µM): 1% | growth inhibition [10, 17]: -3% | growth inhibition [10, 18]: -2% | growth inhibition ([10]; at 50.0 µM): 25.6% | growth inhibition ([11]; at 1.2 µM): -2% | growth inhibition ([11]; at 3.7 µM): -1% | growth inhibition ([11]; at 11.0 µM): -2% | growth inhibition ([11]; at 33.0 µM): -3% | growth inhibition ([11]; at 100.0 µM): -1%

Brc1ccc(B2Nc3ccccc3N2)cc1
growth inhibition ([12]; at 1.2 µM): 3% | growth inhibition ([12]; at 3.7 µM): 14% | growth inhibition ([12]; at 11.0 µM): 29% | growth inhibition ([12]; at 33.0 µM): 42% | growth inhibition ([12]; at 100.0 µM): 46% | growth inhibition ([13]; at 1.2 µM): -2% | growth inhibition ([13]; at 3.7 µM): -1% | growth inhibition ([13]; at 11.0 µM): 16% | growth inhibition ([13]; at 33.0 µM): 31% | growth inhibition ([13]; at 100.0 µM): 40% | growth inhibition ([14]; at 1.2 µM): 10% | growth inhibition ([14]; at 3.7 µM): 19% | growth inhibition ([14]; at 11.0 µM): 29% | growth inhibition ([14]; at 33.0 µM): 34% | growth inhibition ([14]; at 100.0 µM): 42% | growth inhibition ([15]; at 1.2 µM): -5% | growth inhibition ([15]; at 3.7 µM): -2% | growth inhibition ([15]; at 11.0 µM): 10% | growth inhibition ([15]; at 33.0 µM): 25% | growth inhibition ([15]; at 100.0 µM): 5% | growth inhibition ([16]; at 1.2 µM): 6% | growth inhibition ([16]; at 3.7 µM): 14% | growth inhibition [16, 17]: 21% | growth inhibition ([16]; at 11.0 µM): 29% | growth inhibition ([16]; at 33.0 µM): 44% | growth inhibition [16, 18]: 53% | growth inhibition ([16]; at 50.0 µM): 73.8% (active) | growth inhibition ([16]; at 100.0 µM): 54% | growth inhibition ([2]; at 1.2 µM): 13% | growth inhibition ([2]; at 3.7 µM): 24% | growth inhibition ([2]; at 11.0 µM): 37% | growth inhibition ([2]; at 33.0 µM): 53% | growth inhibition ([2]; at 100.0 µM): 63% | growth inhibition [3, 17]: 31% | growth inhibition [3, 18]: 77% (active) | growth inhibition ([3]; at 50.0 µM): 82.1% (active) | growth inhibition ([4]; at 1.2 µM): -3% | growth inhibition ([4]; at 3.7 µM): 5% | growth inhibition ([4]; at 11.0 µM): 29% | growth inhibition ([4]; at 33.0 µM): 39% | growth inhibition ([4]; at 100.0 µM): 43% | growth inhibition [5, 17]: 12% | growth inhibition [5, 18]: 40% | growth inhibition ([5]; at 50.0 µM): 71.7% (active) | growth inhibition ([6]; at 1.2 µM): 9% | growth inhibition ([6]; at 3.7 µM): 19% | growth inhibition [6, 17]: 30% | growth inhibition ([6]; at 11.0 µM): 15% | growth inhibition ([6]; at 33.0 µM): 43% | growth inhibition [6, 18]: 73% (active) | growth inhibition ([6]; at 50.0 µM): 84.8% (active) | growth inhibition ([6]; at 100.0 µM): 52% | growth inhibition ([7]; at 1.2 µM): -4% | growth inhibition ([7]; at 3.7 µM): -4% | growth inhibition ([7]; at 11.0 µM): 6% | growth inhibition ([7]; at 33.0 µM): 17% | growth inhibition ([7]; at 100.0 µM): 27% | growth inhibition ([8]; at 1.2 µM): 0% | growth inhibition ([8]; at 3.7 µM): 6% | growth inhibition ([8]; at 11.0 µM): 17% | growth inhibition ([8]; at 33.0 µM): 28% | growth inhibition ([8]; at 100.0 µM): 44% | growth inhibition ([9]; at 1.2 µM): 0% | growth inhibition ([9]; at 3.7 µM): 6% | growth inhibition ([9]; at 11.0 µM): 23% | growth inhibition ([9]; at 33.0 µM): 35% | growth inhibition ([9]; at 100.0 µM): 45% | growth inhibition [10, 17]: 47% | growth inhibition [10, 18]: 87% (active) | growth inhibition ([10]; at 50.0 µM): 82.5% (active) | growth inhibition ([11]; at 1.2 µM): -2% | growth inhibition ([11]; at 3.7 µM): 1% | growth inhibition ([11]; at 11.0 µM): 13% | growth inhibition ([11]; at 33.0 µM): 23% | growth inhibition ([11]; at 100.0 µM): 36%
